# Records with an inconclusive call do not appear. Entries that show only a call come without a potency. The source made the active and inactive calls. Unless noted, the call rests on the fitted dose curve; in most records, active means well fitted curve in the direction sought with a large enough effect; inconclusive means small, poorly fitted or top-dose-only effect, or another doubt; inactive means no such curve, though single readings can be large; an effect the other way counts as inactive or inconclusive.
# Tests used:
# [1] = Validation of Assay for Modulators of Lamin A Splicing (AID 1459; active means well fitted curve in the direction sought with a large enough effect in the signal ratio; the % refers to the signal ratio;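 further: cells exposed to compound for two days before reading; ratio rise marks activators and ratio drop marks inhibitors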)
# Procedure, shortened: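 Dual-reporter HeLa S3 line (lamin A-EGFP minigene, DsRed2) treated with compounds 48 hrs, 0.5% DMSO final. Endpoint: EGFP/DsRed2 total intensity ratio from laser-scanning microplate cytometry.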
# [2] = qHTS Assay for Lipid Storage Modulators (AID 1519; calls by dose curve); details: Drosophila S3 cells, BODIPY lipid droplet/cell ratio, laser cytometry, cells loaded with oleic acid
# Procedure, shortened: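 Cells seeded at 5,000 per well were treated with compounds over a concentration series and loaded with oleic acid (400 uM, as added). Lipid droplet fluorescence (488 nm excitation, 500-530 nm channel) was read by laser-scanning cytometry and normalized to 20 uM Triacsin C.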
# [3] = target: DNA repair nuclease/redox regulator APEX1 (Homo sapiens) (UniProt P27695); experiment: qHTS Validation Assay for Inhibitors of the Human Apurinic/apyrimidinic Endonuclease 1 (APE1) (AID 1705;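 further: TAMRA fluorescence gain over two minutes as APE1 cuts a quenched THF abasic duplex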)
# Procedure, shortened: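 Substrate: 50 nM final fluorophore/quencher THF-abasic duplex. Enzyme preincubated with compounds 15 min, RT. Progress derived from fluorescence difference, third minus first kinetic read.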
# [4] = target: Endonuclease 4 (Escherichia coli (strain K12)) (UniProt P0A6C1); experiment: Counterscreen for APE1 Inhibitors: qHTS Validation Assay for Inhibitors of Endonuclease IV (AID 1708)
# Procedure, shortened: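 qHTS concentration-response format; LOPAC1280 tested under APE1-screen conditions. 2 nM enzyme, 15 min compound preincubation at RT, then 50 nM TAMRA/BHQ-2 abasic substrate; kinetic fluorescence read, three reads at 60 s intervals.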
# [5] = qHTS for differential inhibitors of proliferation of Plasmodium falciparum line GB4 (AID 1816); details: Potency: Plasmodium falciparum GB4 proliferation inhibition;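 further: parasite growth measured after 72 h incubation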
# [6] = qHTS for differential inhibitors of proliferation of Plasmodium falciparum line 3D7 (AID 1876);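 further: parasite growth measured after three days of culture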
# [7] = qHTS for differential inhibitors of proliferation of Plasmodium falciparum line D10 (AID 1877);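 further: parasites grown with compound for 72 h before DNA staining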
# [8] = qHTS for differential inhibitors of proliferation of Plasmodium falciparum line Dd2 (AID 1882); details: Potency: Plasmodium falciparum Dd2 proliferation inhibition; further: nearly all actives have a fitted effect of over 65% in size
# Procedure, shortened: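 Dd2-infected erythrocytes (0.3% parasitemia, 2.5% hematocrit final) incubated with compound 72 h at 37 C, 5% CO2; lysed with saponin/Triton buffer containing SYBR Green I, incubated overnight in the dark, then read by fluorescence (485/535 nm). Normalized to 0.29 uM artemisinin and DMSO.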
# [9] = qHTS for differential inhibitors of proliferation of Plasmodium falciparum line HB3 (AID 1886); details: Potency: Plasmodium falciparum HB3 proliferation inhibition;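 further: parasites grown with compound for 72 h before SYBR Green readout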
# [10] = qHTS Assay for Modulators of Human Peripheral Myelin Protein 22 (PMP22) Expression/Activity (AID 1967; active means well fitted curve in the direction sought with a large enough effect in the signal ratio; the % refers to the signal ratio)
# Procedure, shortened: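 Engineered MSC80 cells, Pmp22-promoter green and EF-alpha red luciferase reporters; 24h compound treatment at 37 °C. Concentration-response fits on green, red and ratio signals, each overlap-corrected, with %Activity normalized to untreated wells.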
# [11] = target: Ferritin light chain (Equus caballus) (UniProt P02791); experiment: qHTS Validation Assay for Identification of Novel General Anesthetics (AID 2323)
# Procedure, shortened: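 Normalized fluorescence response, scaled between free 1-AMA and 1-AMA/apoferritin complex, fitted to a four-parameter Hill equation for concentration-effect values. Binding mix: 10 uM horse-spleen apoferritin, 50% saturated 1-AMA in PBS; read 380/535 nm after 10 min.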
# [12] = target: ATP-dependent DNA helicase Q1 (Homo sapiens) (UniProt P46063); experiment: qHTS Validation Assay for Inhibitors of RecQ-Like Dna Helicase 1 (RECQ1) (AID 2353)
# Procedure, shortened: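 50 nM RECQ1T1 preincubated 15 min with compound in Tris pH 8.0 buffer with MgCl2, DTT, Tween-20 and 2.5 ug/ml poly(dI-dC); started with 200 nM TAMRA/BHQ-2 forked duplex and 2 mM ATP. Unwinding read as fluorescence (525/598 nm), two reads 2 h apart.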
# [13] = target: RecQ-like DNA helicase BLM (Homo sapiens) (UniProt P54132); experiment: qHTS Validation Assay for Inhibitors of Bloom's syndrome helicase (BLM) (AID 2364)
# Procedure, shortened: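 Forked 20-bp duplex substrate (200 nM, TAMRA/BHQ-2) plus 2 mM ATP added after 15 min compound preincubation with 50 nM enzyme, pH 8.0, poly(dI-dC) 2.5 ug/ml. Strand separation followed by fluorescence (525/598 nm) over 2 h, normalized to enzyme-free and DMSO controls.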
# [14] = Cytometric Cell-Based qHTS for Inhibitors of the mTORC1 Signaling Pathway in MEF (Tsc2-/-, p53-/-) Cells (AID 2660);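 further: Tsc2 and p53 null MEFs carrying empty vector with compound for 24 h; percent of cells above a phospho-rpS6 to PI ratio cutoff in each well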
# Procedure, shortened: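 Readout: Alexa-488 phospho-rpS6 (Ser235/236) intensity divided by PI intensity, thresholded against 7.5 nM rapamycin wells and reported as % positive cells. PI cell count served as the viability measure. Compound exposure was 24 hrs at 37 degree Celsius.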
# [15] = High Content Imaging Cell-Based qHTS for Inhibitors of the mTORC1 Signaling Pathway in MEF (Tsc2-/-, p53-/-) Cells (AID 2666); details: at 38.3 µM (top of the series);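 further: percent of cells scored positive for phospho-rpS6 Ser235/236 immunostaining by imaging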
# Procedure, shortened: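 Cells were plated, dosed with compound after 24 hrs, and incubated another 24 hrs at 37 degree Celsius. Fixed cells were immunostained for phospho-rpS6 Ser235/236 and counterstained, and the normalized signal was scored as % active cells against rapamycin and DMSO controls.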
# [16] = High Content Imaging Cell-Based qHTS for Inhibitors of the mTORC1 Signaling Pathway in MEF Cells (AID 2667);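 further: Tsc2-/- p53-/- MEFs stably re-expressing wild-type Tsc2 exposed 24 h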
# Procedure, shortened: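 Immunofluorescence for rpS6 phosphorylation in MEFs of Tsc2-/-, p53-/- background rescued with WT Tsc2. Compound exposure lasted 24 hrs. Inhibition was scored against rapamycin-treated control wells.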
# [17] = Validation screen for small molecules that induce DNA re-replication in MCF 10A normal breast cells (AID 463097); further: nearly all actives have a fitted effect of over 60% in size
# Procedure, shortened: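 Following 48 hr compound incubation (37 C, 5% CO2), MCF 10A cells receive Hoechst for 40 min at 37 C. Nuclei are then scanned (excitation 405 nm, emission 500-530 nm) for total fluorescence intensity.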
# [18] = target: Ubiquitin carboxyl-terminal hydrolase 2 (Homo sapiens) (UniProt O75604); experiment: qHTS Validation Assay for Inhibitors of Ubiquitin-specific Protease USP2a Using CHOP2 as the Reporter (AID 463106)
# Procedure, shortened: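 10nM USP2 core + cpd, 30min RT; add 25nM Ub-CHOP2/25nM substrate; 60min RT; FI 485/531nm. Buffer Tris pH 8.0, CaCl2, BME, CHAPS. Norm. to NEM = 100% inhibition; time-zero read flags fluorescent artifacts.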
# [19] = target: DNA polymerase III PolC-type (Bacillus subtilis (strain 168)) (UniProt P13267); experiment: qHTS Validation Assay for the Inhibitors of DNA Replication in Gram-Positive Bacteria (AID 485295);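 further: reconstituted holoenzyme with PolC plus beta clamp SSB and primase; PicoGreen fluorescence of double-stranded DNA made on primed circular M13 template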
# Procedure, shortened: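 Inhibition of DNA synthesis by the reconstituted PolC holoenzyme, monitored through PicoGreen staining of dsDNA formed from ssM13Gori, dNTPs and NTPs, with compound preincubation and room-temperature reaction.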
# [20] = target: Tumor susceptibility gene 101 protein (Homo sapiens) (UniProt Q99816); experiment: qHTS Validation Assay for Iinhibitors of HIV-1 Budding by Blocking the Interaction of PTAP/TSG101 (AID 485342; calls by dose curve)
# Procedure, shortened: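 Compound wells held the Tsg101 binding domain (10 uM) and a FITC-conjugated PTAP peptide (50 nM) in buffer at pH 7.5 containing 0.15 M NaCl and 0.01% Tween 20; polarization was recorded after 20 min, r.t.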
# [21] = qHTS Validation Assay to Find Inhibitors of Chronic Active B-Cell Receptor Signaling (AID 485345; active means well fitted curve in the direction sought with a large enough effect in the main read-out, with a control signal flat, not every such curve was filed as active)
# Procedure, shortened: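 Read-out: ratio of filter-corrected green (IkappaBalpha fusion) to red (native) luciferase signal in doxycycline-induced TMD8 cells after 4 h at 37C. Titration spanned 46 uM–3 nM; Data were normalised to basal cells and 10 uM MG-132 wells.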
# [22] = target: Beta-2 adrenergic receptor (Homo sapiens) (UniProt P07550); experiment: qHTS validation assay of beta-arrestin-biased ligands of beta2-adrenergic receptor (AID 485366)
# Procedure, shortened: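 Tango cells (recombinant beta2-AR with recombinant beta-arrestin; recruitment releases tTA driving luciferase) were treated with compounds titrated up to 46 microM for 18 hr at 37 degrees C. Luminescence gave %Activity, and concentration-response curves were curve-classified.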
# [23] = target: Thioredoxin reductase 1, cytoplasmic (Rattus norvegicus) (UniProt O89049); experiment: qHTS Assay for Substrates of Mammalian Selenoprotein Thioredoxin Reductase 1 (TrxR1) (AID 488772);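 further: NADPH fluorescence in the first read after selenite addition and not the 8 min delta; a drop in NADPH fluorescence below the no-compound background marks a TrxR1 substrate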
# Procedure, shortened: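 Quantitative HTS in Tris-HCl buffer at pH 7.5 with EDTA and Tween-20, using rat TrxR1, 400 uM NADPH and 400 uM selenite (final). A fall in initial NADPH fluorescence relative to background marked substrate behaviour.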
# [24] = target: Thioredoxin reductase 1, cytoplasmic (Rattus norvegicus) (UniProt O89049); experiment: qHTS Assay for Inhibitors of Mammalian Selenoprotein Thioredoxin Reductase 1 (TrxR1) (AID 488773); details: Potency: inhibition;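 further: drop in NADPH fluorescence over an 8 min run after selenite addition; nearly all actives have a fitted effect of over 40% in size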
# Procedure, shortened: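 Steps: enzyme (90 nM) plus NADPH (400 uM final), 5 min at ~22 deg C; compound added, 15 min; selenite (400 uM final) added; fluorescence followed for 8 min. Concentration-response curves derived from the normalized delta values.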
# [25] = target: Flap endonuclease 1 (Homo sapiens) (UniProt P39748); experiment: qHTS Validation Assay for the Inhibitors of Human Flap endonuclease 1 (FEN1) (AID 488816)
# Procedure, shortened: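 Readings taken at 0 and 15 min after starting the reaction with 50 nM (final) substrate supplied the signal. Compounds had first sat with 10 nM FEN1 reagent for 15 min at room temperature. Values come from Hill-equation concentration-response fits.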
# [26] = target: M-phase phosphoprotein 8 (Homo sapiens) (UniProt Q99549); experiment: qHTS Validation Assay for Inhibitors for MPP8 Chromodomain Interactions with Methylated Histone Tails (AID 488949);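 further: 50 nM MPP8 with 50 nM peptide preformed then compounds added for 30 min; AlphaScreen signal from MPP8 chromodomain bound to biotinylated H3K9me3 peptide; top concentration of the series differs between compounds; nearly all actives have a fitted effect of over 55% in size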
# Procedure, shortened: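 Chemiluminescent proximity assay: histidine-tag capture via nickel acceptor beads, biotin peptide via streptavidin donor beads. Protein and peptide each at 50 nM, pH 7.4, with 30 min incubations at room temperature for complex formation, compound exposure and bead binding.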
# [27] = target: Transient receptor potential cation channel subfamily V member 1 (Homo sapiens) (UniProt Q8NER1); experiment: HTS Assay for Compounds that Act as Enhancers of the Vanilloid Receptor 1 (AID 488979)
# Procedure, shortened: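 Calcium influx kinetics via Fluo-8 (480/520 nm) in TRPV1-expressing cells, 2000/well cultured overnight at 35.5C. Compound-alone read 3 min (agonist phase), followed by EC20 capsaicin challenge for 2 min (enhancer phase).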
# [28] = target: Thyrotropin receptor (Homo sapiens) (UniProt P16473); experiment: qHTS Assay for Antagonists of the Thyroid Stimulating Hormone Receptor (AID 488980)
# Procedure, shortened: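 Inhibition of TSH-stimulated cAMP accumulation was quantified by homogeneous time-resolved FRET in TSHR-transfected HEK293 cells. Agonist: TSH, 4 nM final (EC80).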
# [29] = target: D(1A) dopamine receptor (Homo sapiens) (UniProt P21728); experiment: HTS Assay for Allosteric Agonists of the Human D1 Dopamine Receptor: Primary Screen for Agonists (AID 488981)
# Procedure, shortened: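 Calcium flux in an inducible, force-coupled HEK293 Trex D1 line (overnight at 30 C): agonist mode is the 180 s kinetic read after compound; potentiator mode is the following 180 s read after dopamine at EC20.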
# [30] = target: D(1A) dopamine receptor (Homo sapiens) (UniProt P21728); experiment: HTS Assay for Allosteric Agonists of the Human D1 Dopamine Receptor: Primary Screen for Antagonists (AID 488983);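 further: calcium flux response to an EC80 dopamine challenge measured with no-wash dye; nearly all actives have a fitted effect of over 65% in size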
# Procedure, shortened: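 Cells are induced with tetracycline and incubated overnight at 30 C, then loaded with calcium dye for 30 to 90 minutes at room temperature. Compound addition is followed by a 180 s read, then an EC80 dopamine addition and another 180 s read.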
# [31] = Validation screen for small molecules that induce genotoxicity in human embryonic kidney (HEK293T) cells expressing luciferase-tagged ELG1 (AID 493106); further: potency means the concentration at half of the fitted maximal effect
# Procedure, shortened: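 Luminescence from an ELG1-luciferase fusion serves as the read-out, rising when genetic stress elevates ELG1 protein. HEK293T reporter cells (2,000 per well) received 23 nL compound, incubated 16 hr at 37 °C, then ONE-Glo for 30 min at room temperature.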
# [32] = target: Thyrotropin-releasing hormone receptor (Homo sapiens) (UniProt P34981); experiment: qHTS for Small Molecule Agonists and Allosteric Enhancers of Human TRH Receptor: Validation Screen for Agonists (AID 493127;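 active means calcium activation more than 3 SD above the typical response in the agonist read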;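 further: intracellular calcium rise by fluo-8 fluorescence before TRH EC20 addition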); details: TRH receptor agonist cell assay; at 2 µM; stronger effect = higher value
# Procedure, shortened: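 Cells 2000/well, 10% FCS, 18 h 33.5C/5% CO2 → fluo-8 Ca dye, RT 30 min–1.5 h → FDSS baseline 10 × 1 s → compound added → 230 cycles (1 s/cycle) agonist mode. TRH controls.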
# [33] = Nrf2 qHTS screen for inhibitors: Validation (AID 493153; active means well fitted inhibition curve with a large enough effect in the main read-out, with a control signal flat, not every such curve was filed as active;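 on activity change, negative = inhibition: A549 cells with ARE-driven firefly luciferase reporter reporting Nrf2 activity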); details: viability change: measured here: cytotoxicity max response
# Procedure, shortened: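 Luminescence from an ARE-firefly luciferase reporter in A549 cells gives Nrf2 inhibition; an earlier CellTiter-Fluor fluorescent read flags cytotoxicity. Cells in 5% FBS OPTI-MEM received compound dilution series for 18-24 h at 37°C.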
# [34] = qHTS for Inhibitors of Cell Surface uPA Generation: Validation Assay (AID 493164)
# Procedure, shortened: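 RAW 264.7 cells (4000/well) were plated overnight, then exposed for 18 h at 37 C, 5% CO2 to compounds in a 7-point 1:5 titration (2.45 nM–38.3 uM final). Intracellular ATP was read by ATP-Lite luminescence.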
# M-phase phosphoprotein 8 (Homo sapiens), sequence (Q99549 whole entry, looked up): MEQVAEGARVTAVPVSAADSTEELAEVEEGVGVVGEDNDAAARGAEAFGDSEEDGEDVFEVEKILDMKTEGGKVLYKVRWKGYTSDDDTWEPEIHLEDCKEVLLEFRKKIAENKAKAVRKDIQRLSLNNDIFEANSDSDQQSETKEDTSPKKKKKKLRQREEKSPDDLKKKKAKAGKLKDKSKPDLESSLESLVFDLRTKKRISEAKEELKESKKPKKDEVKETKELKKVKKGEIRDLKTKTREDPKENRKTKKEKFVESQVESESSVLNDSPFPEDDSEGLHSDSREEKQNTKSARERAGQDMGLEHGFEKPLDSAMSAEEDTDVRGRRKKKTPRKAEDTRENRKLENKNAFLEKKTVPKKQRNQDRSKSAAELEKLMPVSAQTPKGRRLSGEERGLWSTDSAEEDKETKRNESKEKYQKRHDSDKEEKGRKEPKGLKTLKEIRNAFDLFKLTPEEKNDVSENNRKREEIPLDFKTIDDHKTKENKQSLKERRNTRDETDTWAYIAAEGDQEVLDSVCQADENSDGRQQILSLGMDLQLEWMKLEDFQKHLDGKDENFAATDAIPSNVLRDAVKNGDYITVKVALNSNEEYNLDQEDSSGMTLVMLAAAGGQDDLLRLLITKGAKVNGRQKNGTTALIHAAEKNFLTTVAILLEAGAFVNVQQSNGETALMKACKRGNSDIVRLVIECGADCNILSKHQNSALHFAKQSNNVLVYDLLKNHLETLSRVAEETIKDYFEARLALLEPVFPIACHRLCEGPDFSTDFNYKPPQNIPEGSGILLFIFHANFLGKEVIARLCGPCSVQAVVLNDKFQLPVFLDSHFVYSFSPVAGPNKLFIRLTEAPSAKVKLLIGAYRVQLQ
# D(1A) dopamine receptor (Homo sapiens), sequence (P21728 whole entry, looked up): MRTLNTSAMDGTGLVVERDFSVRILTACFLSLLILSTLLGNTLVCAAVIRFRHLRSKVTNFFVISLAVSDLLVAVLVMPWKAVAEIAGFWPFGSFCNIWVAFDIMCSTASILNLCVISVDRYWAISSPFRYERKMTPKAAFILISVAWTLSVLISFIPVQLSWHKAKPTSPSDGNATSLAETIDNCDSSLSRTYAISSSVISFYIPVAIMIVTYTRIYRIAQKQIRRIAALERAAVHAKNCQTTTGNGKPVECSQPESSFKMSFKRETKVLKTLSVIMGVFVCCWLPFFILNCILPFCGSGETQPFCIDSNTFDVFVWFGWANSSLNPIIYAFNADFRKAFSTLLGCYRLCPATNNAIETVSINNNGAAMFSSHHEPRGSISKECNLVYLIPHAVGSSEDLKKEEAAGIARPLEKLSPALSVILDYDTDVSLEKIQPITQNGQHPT
# Thioredoxin reductase 1, cytoplasmic (Rattus norvegicus), sequence (O89049 whole entry, looked up): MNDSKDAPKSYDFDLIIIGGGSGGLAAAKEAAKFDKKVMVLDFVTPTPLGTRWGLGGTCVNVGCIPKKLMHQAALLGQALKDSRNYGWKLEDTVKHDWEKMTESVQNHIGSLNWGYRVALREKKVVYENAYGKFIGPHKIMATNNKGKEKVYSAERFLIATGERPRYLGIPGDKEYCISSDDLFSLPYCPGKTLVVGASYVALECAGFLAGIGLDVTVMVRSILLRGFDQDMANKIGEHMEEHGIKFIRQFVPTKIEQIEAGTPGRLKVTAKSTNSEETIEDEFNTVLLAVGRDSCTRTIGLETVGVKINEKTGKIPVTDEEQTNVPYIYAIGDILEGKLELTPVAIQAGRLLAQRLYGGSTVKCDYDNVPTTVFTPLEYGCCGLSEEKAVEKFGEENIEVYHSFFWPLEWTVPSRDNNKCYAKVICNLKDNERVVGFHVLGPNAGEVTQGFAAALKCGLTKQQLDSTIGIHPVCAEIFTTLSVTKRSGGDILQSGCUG
# DNA polymerase III PolC-type (Bacillus subtilis (strain 168)), sequence (P13267 whole entry, looked up): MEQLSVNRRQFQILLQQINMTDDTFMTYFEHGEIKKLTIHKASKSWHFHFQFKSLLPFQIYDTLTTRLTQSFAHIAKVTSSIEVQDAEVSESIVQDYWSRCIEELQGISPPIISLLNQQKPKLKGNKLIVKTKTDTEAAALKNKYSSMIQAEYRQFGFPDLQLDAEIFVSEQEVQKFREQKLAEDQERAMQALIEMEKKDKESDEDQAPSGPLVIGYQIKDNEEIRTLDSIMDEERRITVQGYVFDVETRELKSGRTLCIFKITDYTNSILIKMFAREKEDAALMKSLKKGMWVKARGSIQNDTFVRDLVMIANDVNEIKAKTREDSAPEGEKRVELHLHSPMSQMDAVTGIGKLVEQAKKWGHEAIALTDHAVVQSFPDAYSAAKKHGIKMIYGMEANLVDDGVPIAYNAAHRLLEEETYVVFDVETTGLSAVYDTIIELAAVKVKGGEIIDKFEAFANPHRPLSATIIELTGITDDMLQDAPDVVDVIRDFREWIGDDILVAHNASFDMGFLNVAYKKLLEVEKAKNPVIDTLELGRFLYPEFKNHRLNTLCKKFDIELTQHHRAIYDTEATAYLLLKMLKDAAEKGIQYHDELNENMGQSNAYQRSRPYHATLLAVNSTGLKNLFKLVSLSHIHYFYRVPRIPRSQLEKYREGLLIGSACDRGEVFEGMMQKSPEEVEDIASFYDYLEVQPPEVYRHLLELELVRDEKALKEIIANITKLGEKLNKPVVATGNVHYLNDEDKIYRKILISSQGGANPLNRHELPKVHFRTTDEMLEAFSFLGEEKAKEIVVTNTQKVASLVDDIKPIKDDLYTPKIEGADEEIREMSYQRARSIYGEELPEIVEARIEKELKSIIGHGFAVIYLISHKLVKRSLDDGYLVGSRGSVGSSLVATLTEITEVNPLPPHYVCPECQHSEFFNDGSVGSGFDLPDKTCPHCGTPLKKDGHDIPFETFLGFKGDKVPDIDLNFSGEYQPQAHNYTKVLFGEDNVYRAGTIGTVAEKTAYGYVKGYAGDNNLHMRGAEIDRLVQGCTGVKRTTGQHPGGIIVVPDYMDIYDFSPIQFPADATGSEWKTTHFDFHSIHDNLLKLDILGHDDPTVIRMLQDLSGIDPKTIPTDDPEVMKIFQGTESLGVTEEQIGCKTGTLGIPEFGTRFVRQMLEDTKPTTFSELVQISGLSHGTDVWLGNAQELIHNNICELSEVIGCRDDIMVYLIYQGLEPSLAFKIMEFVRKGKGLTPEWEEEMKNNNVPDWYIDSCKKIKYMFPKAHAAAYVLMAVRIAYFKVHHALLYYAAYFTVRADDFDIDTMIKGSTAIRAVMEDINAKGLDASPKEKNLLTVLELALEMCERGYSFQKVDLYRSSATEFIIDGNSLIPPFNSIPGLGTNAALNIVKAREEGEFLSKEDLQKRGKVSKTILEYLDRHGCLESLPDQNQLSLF
# Ferritin light chain (Equus caballus), sequence (P02791 2-175 limits assumed): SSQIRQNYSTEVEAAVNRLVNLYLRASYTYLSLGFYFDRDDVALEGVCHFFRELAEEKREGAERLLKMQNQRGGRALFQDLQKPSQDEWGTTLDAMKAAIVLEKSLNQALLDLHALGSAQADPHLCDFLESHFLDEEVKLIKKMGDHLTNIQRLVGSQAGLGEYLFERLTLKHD
# Tumor susceptibility gene 101 protein (Homo sapiens), sequence (Q99816 whole entry, looked up, the tested form may be a part): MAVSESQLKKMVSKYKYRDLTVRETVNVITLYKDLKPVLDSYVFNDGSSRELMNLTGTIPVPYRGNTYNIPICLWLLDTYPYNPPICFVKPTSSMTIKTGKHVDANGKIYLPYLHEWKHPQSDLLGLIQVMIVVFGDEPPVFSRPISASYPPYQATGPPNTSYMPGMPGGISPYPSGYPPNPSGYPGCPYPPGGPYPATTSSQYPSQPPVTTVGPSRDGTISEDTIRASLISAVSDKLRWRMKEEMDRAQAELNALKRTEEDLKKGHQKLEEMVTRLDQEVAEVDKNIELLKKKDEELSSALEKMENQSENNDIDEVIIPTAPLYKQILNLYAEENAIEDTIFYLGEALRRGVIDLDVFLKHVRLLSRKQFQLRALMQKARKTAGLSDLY
# Thyrotropin-releasing hormone receptor (Homo sapiens), sequence (P34981 whole entry, looked up): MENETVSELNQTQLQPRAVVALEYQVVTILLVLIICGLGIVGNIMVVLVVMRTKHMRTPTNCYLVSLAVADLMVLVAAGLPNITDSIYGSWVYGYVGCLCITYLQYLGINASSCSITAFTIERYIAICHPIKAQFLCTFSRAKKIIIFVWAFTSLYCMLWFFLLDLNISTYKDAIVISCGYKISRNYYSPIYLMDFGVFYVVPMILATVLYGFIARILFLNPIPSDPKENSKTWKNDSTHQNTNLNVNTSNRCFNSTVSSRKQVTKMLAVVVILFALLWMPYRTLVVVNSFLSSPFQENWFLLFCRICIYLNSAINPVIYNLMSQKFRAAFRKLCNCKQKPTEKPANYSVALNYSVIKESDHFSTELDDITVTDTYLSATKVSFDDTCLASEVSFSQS
# Beta-2 adrenergic receptor (Homo sapiens), sequence (P07550 whole entry, looked up): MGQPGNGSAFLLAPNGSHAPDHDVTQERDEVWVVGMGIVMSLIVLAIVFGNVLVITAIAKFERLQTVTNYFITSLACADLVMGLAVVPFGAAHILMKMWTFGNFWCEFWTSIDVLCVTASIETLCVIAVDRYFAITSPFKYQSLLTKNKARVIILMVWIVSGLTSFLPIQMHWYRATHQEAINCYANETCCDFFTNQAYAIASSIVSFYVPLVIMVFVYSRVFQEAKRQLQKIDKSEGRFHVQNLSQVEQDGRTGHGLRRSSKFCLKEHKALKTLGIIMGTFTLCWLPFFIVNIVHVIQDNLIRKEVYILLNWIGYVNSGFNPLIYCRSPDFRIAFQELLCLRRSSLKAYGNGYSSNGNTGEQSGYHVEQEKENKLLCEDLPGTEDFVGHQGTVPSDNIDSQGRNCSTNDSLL
# Flap endonuclease 1 (Homo sapiens), sequence (P39748 whole entry, looked up): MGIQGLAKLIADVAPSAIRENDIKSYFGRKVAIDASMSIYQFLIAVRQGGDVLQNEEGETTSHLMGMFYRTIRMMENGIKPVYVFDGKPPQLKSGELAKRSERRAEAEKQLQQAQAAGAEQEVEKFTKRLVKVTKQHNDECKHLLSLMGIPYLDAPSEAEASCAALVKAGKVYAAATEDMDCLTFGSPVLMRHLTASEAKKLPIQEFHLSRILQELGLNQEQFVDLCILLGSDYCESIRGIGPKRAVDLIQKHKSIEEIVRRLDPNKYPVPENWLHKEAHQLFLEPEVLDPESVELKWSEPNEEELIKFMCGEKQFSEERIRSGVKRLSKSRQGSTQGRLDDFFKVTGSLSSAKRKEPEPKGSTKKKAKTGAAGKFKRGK
smiles,measurement,setting,value
Cc1cccc(/C=C/c2ccccc2)n1,outcome,[1],inactive
same,"activity change, negative = inhibition",[2]; at 57.5 µM (top of the series),1.78% (inactive)
same,max response,[2]; measured here: cell count channel max response,54.4%
same,max response,[2]; measured here: lipid channel max response,55.9%
same,Potency,[3],inactive
same,Potency,[4],inactive
same,Potency,[5],inactive
same,Potency,[6],inactive
same,Potency,[7],inactive
same,Potency,[8],inactive
same,Potency,[9],inactive
same,outcome,[10],inactive
same,outcome,[11],inactive
same,Potency,[12],inactive
same,Potency,[13],inactive
same,outcome,[14],inactive
same,outcome,[15],inactive
same,Potency,[16],inactive
same,Potency,[17],inactive
same,Potency,[18],inactive
same,Potency,[19],inactive
same,outcome,[20],inactive
same,outcome,[21],inactive
same,outcome,[22],inactive
same,outcome,[23],inactive
same,Potency,[24],inactive
same,Potency,[25],inactive
same,Potency,[26],inactive
same,outcome,[27],inactive
same,outcome,[28],inactive
same,outcome,[29],inactive
same,outcome,[30],inactive
same,Potency,[31],4.11 µM (active)
same,activation,[32],-7% (inactive)
same,outcome,[33],inactive
same,viability change,[33],-2.71%
same,outcome,[34],inactive
